Assay [1] is described as follows: Quantitative High-Throughput drug screen in 47 multiple myeloma cell lines against the NCATS MIPE library collection: KMS34_JCRB cell viability assay (AID 1918985). Also: potency is read from the fitted curve at half-maximal effect; nearly all actives have a fitted effect of over 40% in size. The essentials: (§1)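 Viability after 48 h drug exposure was measured as ATP-dependent luminescence. Cells, 500 per well, sat at 37 °C under 5% CO2; DMSO wells set 100%, media-only wells 0%.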
Assay [2] in a line: Quantitative High-Throughput drug screen in 47 multiple myeloma cell lines against the NCATS MIPE library collection: OCIMY7_PLB cell viability assay (AID 1918987). Also: potency is read from the fitted curve at half-maximal effect; nearly all actives have a fitted effect of over 65% in size. The method in brief: as §1
Assay [3] in a line: Quantitative High-Throughput drug screen in 47 multiple myeloma cell lines against the NCATS MIPE library collection: OPM1_PLB cell viability assay (AID 1918989). Also: potency is read from the fitted curve at half-maximal effect; nearly all actives have a fitted effect of over 40% in size. The method in brief: as §1
Assay [4] in a line: Quantitative High-Throughput drug screen in 47 multiple myeloma cell lines against the NCATS MIPE library collection: U266_ATCC cell viability assay (AID 1919864). Also: potency is read from the fitted curve at half-maximal effect; nearly all actives have a fitted effect of over 35% in size. The essentials:
as §1

Assay [5] is described as follows: Quantitative High-Throughput drug screen in 47 multiple myeloma cell lines against the NCATS MIPE library collection: VP6_DJ cell viability assay (AID 1919867). Also: potency is read from the fitted curve at half-maximal effect; nearly all actives have a fitted effect of over 40% in size. The essentials:
as §1

Assay [6] can be described thus: Quantitative High-Throughput drug screen in 47 multiple myeloma cell lines against the NCATS MIPE library collection: UTMC2_PLB cell viability assay (AID 1919868). Also: potency is read from the fitted curve at half-maximal effect; nearly all actives have a fitted effect of over 55% in size. The conditions noted are these: CellTiter-Glo ATP luminescence, 48 h; viability (% of DMSO control): at 45.8 µM (top of the series) unless noted. The method in brief: as §1
On the technique in general: ATP-based viability assays read luminescence as a measure of living cells.

The nature of assay [7]: Quantitative High-Throughput drug screen in 47 multiple myeloma cell lines against the NCATS MIPE library collection: PE2_PLB cell viability assay (AID 1919869). Also: potency is read from the fitted curve at half-maximal effect; nearly all actives have a fitted effect of over 35% in size. The essentials:
as §1

A short description of assay [8]: Quantitative High-Throughput drug screen in 47 multiple myeloma cell lines against the NCATS MIPE library collection: RPMI8226_ATCC cell viability assay (AID 1919871). Also: potency is read from the fitted curve at half-maximal effect; nearly all actives have a fitted effect of over 30% in size. The essentials:
as §1

Assay [9] is described as follows: Quantitative High-Throughput drug screen in 47 multiple myeloma cell lines against the NCATS MIPE library collection: OPM2_DSMZ cell viability assay (AID 1919872). Also: potency is read from the fitted curve at half-maximal effect; nearly all actives have a fitted effect of over 30% in size. The method in brief: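 CellTiter-Glo ATP luminescence gave viability after 48 h compound treatment at 37C of 500 multiple myeloma cells per well. Normalisation used DMSO-only wells as 100% and media-only wells as 0% viability; primary qHTS of approved and investigational drugs.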

Assay [10] is described as follows: Quantitative High-Throughput drug screen in 47 multiple myeloma cell lines against the NCATS MIPE library collection: KMS28BM_JCRB cell viability assay (AID 1919874). Also: nearly all actives have a fitted effect of over 35% in size. Also: potency is read from the fitted curve at half-maximal effect. The essentials: as §1
Assay [11] is described as follows: qHTS drug screen for cell cycle checkpoint inhibitors in PARPi-resistant BRCA-mutant ovarian cancer cell lines. (AID 1963452; calls by dose curve). As to conditions: PEO1/OlaR viability, CellTiter-Glo luminescence, 96 h, stronger effect = lower value. The essentials:
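PEO1, PEO4 and PEO1/OlaR ovarian cancer cells, 600 per well, exposed 96 h at 37C to a dilution series. Viability read by CellTiter-Glo luminescence, normalized to DMSO and empty wells; activity summarized as Z-AUC.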

A short description of assay [12]: Quantitative High-Throughput drug screen in 47 multiple myeloma cell lines against the NCATS MIPE library collection: SKMM1_PLB cell viability assay (AID 1919863). Also: potency is read from the fitted curve at half-maximal effect; nearly all actives have a fitted effect of over 35% in size. As to conditions: SKMM1 myeloma viability, CellTiter-Glo ATP, 48 h; viability: stronger effect = lower value. The essentials:
as §1

A short description of assay [13]: Quantitative High-Throughput drug screen in 47 multiple myeloma cell lines against the NCATS MIPE library collection: XG6_PLB cell viability assay (AID 1919865). Also: potency is read from the fitted curve at half-maximal effect; nearly all actives have a fitted effect of over 40% in size. The method in brief:
as §1

A short description of assay [14]: Quantitative High-Throughput drug screen in 47 multiple myeloma cell lines against the NCATS MIPE library collection: PCM6_Riken cell viability assay (AID 1919870). Also: potency is read from the fitted curve at half-maximal effect; nearly all actives have a fitted effect of over 30% in size. The method in brief:
as §1

Assay [15] can be described thus: Quantitative High-Throughput drug screen in 47 multiple myeloma cell lines against the NCATS MIPE library collection: KMS11_JCRBsus cell viability assay (AID 1919873). Also: potency is read from the fitted curve at half-maximal effect; nearly all actives have a fitted effect of over 50% in size. The essentials: as §1
Assay [16] can be described thus: Quantitative High-Throughput drug screen in 47 multiple myeloma cell lines against the NCATS MIPE library collection: XG1_PLB cell viability assay (AID 1919866). The method in brief:
as §1

The mark [17] stands for this setting: measured here: PEO1 parental Z-AUC.

Inconclusive results are not listed. The source made the active and inactive calls. Unless noted, calls follow the shape of the dose curve; as a rule, active = well fitted cell-killing curve with a large enough effect; inconclusive = small, poorly fitted or top-dose-only effect, or effect the other way; inactive = no such curve, though single readings can be large or run the other way.

With `CC(=O)OCC(=O)[C@@]1(O)[C@H](C)C[C@H]2[C@@H]3C=C(C)C4=Cc5c(cnn5-c5ccccc5)C[C@]4(C)[C@@H]3[C@@H](O)C[C@@]21C`, the Potency was 8.33 µM (active) in [1]; 7.43 µM (active) in assay [2]; 9.35 µM (active) in assay [3]; 7.43 µM (active) in [4]; 9.35 µM (active) in assay [5]; 11.8 µM (active) in assay [6]. The Potency in assay [7] was 8.33 µM (active); in assay [8] it was 4.18 µM (active); in [9], 20.9 µM (active). Further, the Potency result in assay [10] is “inactive”. The results for the Z-AUC in [11], in [11] (setting [17]) and in assay [11] (measured here: PEO4 Z-AUC) were -0.679 (inactive), 0.732 and -0.158, respectively.

For `O=C(CCCCCCNC(=O)c1cnc(N(c2ccccc2)c2ccccc2)nc1)NO`, the Potency in assay [1] was 5.9 µM (active); in assay [2], 13.2 µM (active); in [3], 6.62 µM (active); in assay [12] it was 9.35 µM (active); in assay [4] it was 9.35 µM (active); in assay [13] it was 14.8 µM (active). The Potency in [5] was 2.35 µM (active); in assay [6], 7.43 µM (active); in assay [7], 9.35 µM (active); in assay [14] it was 9.35 µM (active); in [8], 14.8 µM (active); in [9], 10.5 µM (active). Moreover, the Potency in [15] was 7.43 µM (active); in assay [10] it was 4.18 µM (active). The Z-AUC in assay [11] was 0.809 (inactive); in assay [11] (setting [17]), 0.473; in assay [11] (measured here: PEO4 Z-AUC) it was 0.434.

Turning to `CN(C)CC=CC(=O)Nc1cc2c(Nc3ccc(F)c(Cl)c3)ncnc2cc1O[C@H]1CCOC1`, the Potency is 20.9 µM (active) in assay [1]; 0.372 µM (active) in assay [2]; 3.72 µM (active) in assay [3]; 6.62 µM (active) in assay [12]; 20.9 µM (active) in assay [4]; 2.64 µM (active) in [13]. The Potency in assay [16] was 4.18 µM (active); in [5] it was 0.59 µM (active); in assay [6], 5.26 µM (active); in assay [7], 2.96 µM (active); in [8], 16.6 µM (active); in [15] it was 6.62 µM (active). In assay [10], the Potency is 11.8 µM (active).

Regarding `C1=CCOCc2cc(ccc2OCCN2CCCC2)Nc2nccc(n2)-c2cccc(c2)OCC1`, the Potency was 2.35 µM (active) in [1]; 1.18 µM (active) in assay [2]; 3.32 µM (active) in assay [3]; 9.35 µM (active) in [12]; 5.26 µM (active) in assay [4]; 1.87 µM (active) in assay [13]. Moreover, the Potency in [5] was 1.05 µM (active); in assay [6] it was 1.48 µM (active); in assay [7], 1.66 µM (active); in [14] it was 0.935 µM (active); in assay [8], 5.9 µM (active); in assay [9], 7.43 µM (active). In addition, the Potency was 1.32 µM (active) in assay [15] and 2.35 µM (active) in assay [10].

As to `CC1(C)CCC(c2ccc(Cl)cc2)=C(CN2CCN(c3ccc(C(=O)NS(=O)(=O)c4ccc(N[C@H](CCN5CCOCC5)CSc5ccccc5)c(S(=O)(=O)C(F)(F)F)c4)cc3)CC2)C1`, the Potency in [1] was 9.35 µM (active); in assay [2], 0.001 µM (active); in assay [3], 5.26 µM (active); in assay [4] it was 14.8 µM (active); in assay [13] it was 11.8 µM (active); in assay [16], 16.6 µM (active). The Potency in [5] was 0.372 µM (active); in [6] it was 0.0935 µM (active); in [7] it was 2.64 µM (active); in assay [14], 0.0264 µM (active); in [8], 2.96 µM (active); in assay [9], 18.7 µM (active). Further, the Potency in assay [10] is 0.332 µM (active). In addition, the Z-AUC was -0.481 (inactive) in assay [11], -0.554 in assay [11] (setting [17]) and -1.15 in assay [11] (measured here: PEO4 Z-AUC).

The record behind these values is PubChem BioAssay (NCATS).
